Laboratory results as given in ChEMBL document CHEMBL1201862, “PubChem BioAssay data set” (2004).
Among all 270,000 compounds or so, about 5,800 (2.1%) were called active. Roughly 16% stayed inconclusive and do not appear here. The rule behind the calls is not given here. The full list was thinned out, with actives kept by preference.

biological target: Microtubule-associated protein tau (Homo sapiens) (UniProt P10636); test: qHTS for Inhibitors of Tau Fibril Formation, Thioflavin T Binding. [Related pubchem assays: 596 ]
Sequence (P10636 whole entry): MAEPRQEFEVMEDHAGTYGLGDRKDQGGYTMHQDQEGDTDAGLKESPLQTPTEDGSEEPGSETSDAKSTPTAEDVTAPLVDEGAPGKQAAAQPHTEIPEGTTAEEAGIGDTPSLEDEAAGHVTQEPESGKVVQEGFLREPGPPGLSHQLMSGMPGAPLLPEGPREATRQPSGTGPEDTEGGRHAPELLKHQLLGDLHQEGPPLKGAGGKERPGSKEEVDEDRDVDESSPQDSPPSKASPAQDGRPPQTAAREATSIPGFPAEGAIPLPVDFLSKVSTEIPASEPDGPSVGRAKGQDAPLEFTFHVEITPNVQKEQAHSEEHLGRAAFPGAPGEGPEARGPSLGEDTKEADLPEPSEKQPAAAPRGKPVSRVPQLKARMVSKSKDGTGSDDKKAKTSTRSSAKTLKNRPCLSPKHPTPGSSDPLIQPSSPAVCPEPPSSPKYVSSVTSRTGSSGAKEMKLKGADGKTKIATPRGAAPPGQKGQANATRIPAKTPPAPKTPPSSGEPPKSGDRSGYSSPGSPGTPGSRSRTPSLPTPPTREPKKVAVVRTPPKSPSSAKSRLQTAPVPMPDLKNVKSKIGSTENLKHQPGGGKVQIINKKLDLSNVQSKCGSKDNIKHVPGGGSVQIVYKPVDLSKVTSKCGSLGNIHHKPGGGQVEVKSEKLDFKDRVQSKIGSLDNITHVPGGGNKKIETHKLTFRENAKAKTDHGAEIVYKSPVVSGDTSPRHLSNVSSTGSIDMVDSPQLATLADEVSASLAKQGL

Row | Compound | Potency
1 | O=C(O)c1cc(/N=N/c2ccc(S(=O)(=O)Nc3ccccn3)cc2)ccc1O | 12.6 µM (active)
